Test results from PubChem BioAssay.
Where “and” joins values, the source holds several entries; their conditions need not be identical. Equal values may be shown once. Calls of active or inactive are those of the source.

Key:
[1] = tested on: PRMT1 (protein arginine N-methyltransferase 1); assay: small molecules binding arginine methyltransferase PRMT1 – biochemical, small-molecule microarray, 635 nm fluorescence, primary screen (AID 1088); settings: higher = more signal;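 further: binding of Prmt1 protein to compounds spotted on small-molecule microarray slides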
[2] = growth effects on S. cerevisiae YJM789 – YJM789 clinical isolate, OD600, 24 h, basal, primary screen (AID 1089); settings: higher = more signal, called active from +8 up or from −8 down;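 further: growth of clinical yeast isolate S. cerevisiae YJM 789 seeded 1000 cells per well; test concentration not given here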
[3] = S. pombe growth modifiers, basal conditions – strain 972, OD600, 24 h, no modulator, primary screen (AID 1090);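 further: basal condition with compound alone and no growth modifier present; test concentration not given here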; settings: S. pombe 972 growth, higher = more signal, called active from +8 up or from −8 down
[4] = budding yeast growth modifiers under rapamycin – strain BY4716, OD600, 96 h, primary screen (AID 1091); further: test concentration not given here; settings: S. cerevisiae BY4716 + rapamycin, higher = more signal, called active from +8 up or from −8 down
[5] = molecular target: Torsin-1A-interacting protein 2 (Homo sapiens) (UniProt Q8NFQ8); assay: small molecules binding lysate-expressed LULL1 – cell lysate, human LULL1 lysate, 635/667 nm fluorescence, primary screen (AID 1092); settings: small-molecule microarray, hLULL1 lysate binding, 635 nm fluorescence; higher = more signal;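 further: probe is lysate of COS7 cells overexpressing human LULL1; score merges per-feature 667 nm fluorescence with signal-to-noise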
[6] = optical density change of DRC41 E. coli – strain DRC41, OD650, 24 h, E. coli filamentation project, primary screen (AID 1093);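 further: MC1000 strain lacking acrAB efflux and sulA so SOS filamentation is blocked; test concentration not given here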; settings: E. coli DRC41 growth, higher = more signal, called active from +8 up or from −8 down
[7] = probe aLefty2 binding to arrayed compounds – biochemical, biotinylated probe, 635/667 nm fluorescence, primary screen (AID 1094); settings: small-molecule microarray, higher = more signal;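 further: score merges spot fluorescence near 667 nm with spot signal-to-noise ratio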
[8] = tested on: Noggin (protein binding on small-molecule microarray); assay: small molecules binding Noggin protein – biochemical, 635/667 nm fluorescence, primary screen (AID 1095); settings: 635 nm fluorescence, higher = more signal;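 further: score merges 667 nm feature fluorescence with signal to noise over triplicate slides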
[9] = molecular target: Neurogenic locus notch homolog protein 3 (Homo sapiens) (UniProt Q9UM47); assay: small molecules binding NOTCH3 protein – biochemical, 635/667 nm fluorescence, primary screen (AID 1096); settings: small-molecule microarray, 635 nm fluorescence, higher = more signal
[10] = probe aEGFR binding to arrayed compounds – biochemical, biotinylated probe, 635/667 nm fluorescence, primary screen (AID 1097); settings: small-molecule microarray, higher = more signal;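 further: probe is a biotinylated anti-EGFR antibody binding compounds printed on slides; score combines fluorescence near 667 nm and signal to noise of each spot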
[11] = tested on: Plasmodium falciparum Sir2 (PF13_0152, Sir2A); assay: Plasmodium falciparum Sir2A binding compounds – biochemical, small-molecule microarray, 635 nm fluorescence, primary screen (AID 1098); settings: fluorescence 635 nm, higher = more signal;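 further: score merges spot fluorescence intensity with its signal-to-noise ratio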
[12] = probe aDKK1 binding to arrayed compounds – biochemical, biotinylated probe, 635/667 nm fluorescence, primary screen (AID 1099); settings: small-molecule microarray, higher = more signal;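 further: score merges 667nm spot fluorescence with signal to noise across triplicate slides; reference of the scale not given here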
[13] = probe aCHRDL2 binding to arrayed compounds – biochemical, biotinylated probe, 635/667 nm fluorescence, primary screen (AID 1100); settings: small-molecule microarray, higher = more signal
[14] = change in splice reporter luminescence, either direction, cell-based, HEK293, spliceosome inhibition project, primary screen (AID 1101); settings: HEK293 splicing luciferase reporter, 24 h, higher = more signal, called active from +8 up or from −8 down;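 further: HEK293 cells carrying a splicing-competent luciferase reporter gene; test concentration not given here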
[15] = molecular target: Fibroblast growth factor 10 (Homo sapiens) (UniProt O15520); assay: compounds binding fibroblast growth factor 10 – biochemical, small-molecule microarray, 635 nm fluorescence, primary screen (AID 1102); settings: FGF10 binding, fluorescence 635 nm, higher = more signal
[16] = tested on: glycogen synthase kinase-3 (GSK3A per assay name; protocol says GSK3B); assay: compounds binding glycogen synthase kinase-3 – biochemical, small-molecule microarray, 635 nm fluorescence, GSK3A, primary screen (AID 1103); settings: fluorescence 635 nm, higher = more signal; further: the record names both GSK3A and GSK3B
[17] = molecular target: Epidermal growth factor receptor (Homo sapiens) (UniProt P00533); assay: compounds binding epidermal growth factor receptor – biochemical, small-molecule microarray, 635 nm fluorescence, primary screen (AID 1104); settings: EGFR binding, higher = more signal;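 further: score merges 667 nm emission intensity with spot signal to noise over triplicate slides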
[18] = molecular target: Follistatin-related protein 3 (Homo sapiens) (UniProt O95633); assay: compounds binding follistatin-related protein 3 – biochemical, small-molecule microarray, 635 nm fluorescence, primary screen (AID 1105); settings: FSTL3 binding, higher = more signal;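 further: score merges emission near 667 nm and signal to noise per printed spot across three slides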
[19] = molecular target: Dickkopf-related protein 1 (Homo sapiens) (UniProt O94907); assay: small molecules binding DKK1 protein – biochemical, small-molecule microarray, 635 nm fluorescence scan, primary screen (AID 1106); settings: higher = more signal;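 further: score merges emission near 667 nm with signal to noise over three replicate slides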
[20] = tested on: Inhibin beta A chain (activin A); assay: small molecules binding activin A – biochemical, small-molecule microarray, 635 nm fluorescence scan, primary screen (AID 1107); settings: INHBA, higher = more signal;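 further: mouse activin A protein probed at 4.33 µg/mL on printed slides; score merges bound-protein fluorescence near 667 nm with spot signal-to-noise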

Chain of Epidermal growth factor receptor (Homo sapiens) (P00533 whole entry, looked up): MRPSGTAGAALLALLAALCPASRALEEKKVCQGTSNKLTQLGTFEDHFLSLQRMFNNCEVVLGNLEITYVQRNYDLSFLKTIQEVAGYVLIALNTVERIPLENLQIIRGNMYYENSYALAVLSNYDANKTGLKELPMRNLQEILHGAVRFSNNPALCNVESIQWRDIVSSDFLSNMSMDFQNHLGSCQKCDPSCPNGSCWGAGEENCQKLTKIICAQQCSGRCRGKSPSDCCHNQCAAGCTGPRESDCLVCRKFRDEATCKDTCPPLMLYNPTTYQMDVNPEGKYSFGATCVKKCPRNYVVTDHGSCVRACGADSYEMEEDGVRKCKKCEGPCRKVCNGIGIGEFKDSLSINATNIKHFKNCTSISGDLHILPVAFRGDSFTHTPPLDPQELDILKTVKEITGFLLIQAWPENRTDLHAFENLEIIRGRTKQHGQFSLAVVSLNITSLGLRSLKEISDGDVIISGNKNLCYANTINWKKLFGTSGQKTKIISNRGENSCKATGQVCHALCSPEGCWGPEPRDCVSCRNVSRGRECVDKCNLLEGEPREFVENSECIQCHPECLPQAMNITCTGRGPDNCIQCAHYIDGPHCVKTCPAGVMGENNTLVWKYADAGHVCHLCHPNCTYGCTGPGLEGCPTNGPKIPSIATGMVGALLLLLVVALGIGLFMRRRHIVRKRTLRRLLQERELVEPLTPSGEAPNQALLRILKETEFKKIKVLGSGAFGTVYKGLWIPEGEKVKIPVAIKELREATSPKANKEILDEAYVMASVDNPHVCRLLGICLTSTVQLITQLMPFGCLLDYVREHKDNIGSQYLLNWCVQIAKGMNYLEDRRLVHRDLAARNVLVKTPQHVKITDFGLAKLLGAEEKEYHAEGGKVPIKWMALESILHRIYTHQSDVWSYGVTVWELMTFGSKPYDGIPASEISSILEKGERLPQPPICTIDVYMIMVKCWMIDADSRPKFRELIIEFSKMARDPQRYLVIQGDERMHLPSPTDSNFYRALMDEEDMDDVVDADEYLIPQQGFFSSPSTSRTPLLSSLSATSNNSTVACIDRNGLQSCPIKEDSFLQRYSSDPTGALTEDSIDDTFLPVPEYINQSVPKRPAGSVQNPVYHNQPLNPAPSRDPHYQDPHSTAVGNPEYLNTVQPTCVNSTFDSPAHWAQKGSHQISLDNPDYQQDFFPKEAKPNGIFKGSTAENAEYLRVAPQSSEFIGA
Chain of Follistatin-related protein 3 (Homo sapiens) (O95633 whole entry, looked up): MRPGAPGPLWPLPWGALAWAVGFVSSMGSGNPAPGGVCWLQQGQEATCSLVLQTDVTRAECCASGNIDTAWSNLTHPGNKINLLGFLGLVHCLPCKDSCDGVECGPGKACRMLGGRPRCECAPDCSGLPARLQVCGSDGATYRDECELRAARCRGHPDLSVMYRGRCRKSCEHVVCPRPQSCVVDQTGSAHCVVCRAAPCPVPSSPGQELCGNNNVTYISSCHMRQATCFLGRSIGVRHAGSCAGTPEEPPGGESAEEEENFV
Chain of Dickkopf-related protein 1 (Homo sapiens) (O94907 whole entry, looked up): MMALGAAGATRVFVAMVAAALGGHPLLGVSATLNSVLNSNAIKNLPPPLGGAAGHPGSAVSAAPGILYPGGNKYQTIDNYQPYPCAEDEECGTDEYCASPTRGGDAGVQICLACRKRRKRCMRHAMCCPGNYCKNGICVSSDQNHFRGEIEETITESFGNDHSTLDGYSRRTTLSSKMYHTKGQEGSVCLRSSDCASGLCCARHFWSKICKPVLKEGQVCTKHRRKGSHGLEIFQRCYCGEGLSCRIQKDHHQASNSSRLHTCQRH
Chain of Neurogenic locus notch homolog protein 3 (Homo sapiens) (Q9UM47 whole entry, looked up): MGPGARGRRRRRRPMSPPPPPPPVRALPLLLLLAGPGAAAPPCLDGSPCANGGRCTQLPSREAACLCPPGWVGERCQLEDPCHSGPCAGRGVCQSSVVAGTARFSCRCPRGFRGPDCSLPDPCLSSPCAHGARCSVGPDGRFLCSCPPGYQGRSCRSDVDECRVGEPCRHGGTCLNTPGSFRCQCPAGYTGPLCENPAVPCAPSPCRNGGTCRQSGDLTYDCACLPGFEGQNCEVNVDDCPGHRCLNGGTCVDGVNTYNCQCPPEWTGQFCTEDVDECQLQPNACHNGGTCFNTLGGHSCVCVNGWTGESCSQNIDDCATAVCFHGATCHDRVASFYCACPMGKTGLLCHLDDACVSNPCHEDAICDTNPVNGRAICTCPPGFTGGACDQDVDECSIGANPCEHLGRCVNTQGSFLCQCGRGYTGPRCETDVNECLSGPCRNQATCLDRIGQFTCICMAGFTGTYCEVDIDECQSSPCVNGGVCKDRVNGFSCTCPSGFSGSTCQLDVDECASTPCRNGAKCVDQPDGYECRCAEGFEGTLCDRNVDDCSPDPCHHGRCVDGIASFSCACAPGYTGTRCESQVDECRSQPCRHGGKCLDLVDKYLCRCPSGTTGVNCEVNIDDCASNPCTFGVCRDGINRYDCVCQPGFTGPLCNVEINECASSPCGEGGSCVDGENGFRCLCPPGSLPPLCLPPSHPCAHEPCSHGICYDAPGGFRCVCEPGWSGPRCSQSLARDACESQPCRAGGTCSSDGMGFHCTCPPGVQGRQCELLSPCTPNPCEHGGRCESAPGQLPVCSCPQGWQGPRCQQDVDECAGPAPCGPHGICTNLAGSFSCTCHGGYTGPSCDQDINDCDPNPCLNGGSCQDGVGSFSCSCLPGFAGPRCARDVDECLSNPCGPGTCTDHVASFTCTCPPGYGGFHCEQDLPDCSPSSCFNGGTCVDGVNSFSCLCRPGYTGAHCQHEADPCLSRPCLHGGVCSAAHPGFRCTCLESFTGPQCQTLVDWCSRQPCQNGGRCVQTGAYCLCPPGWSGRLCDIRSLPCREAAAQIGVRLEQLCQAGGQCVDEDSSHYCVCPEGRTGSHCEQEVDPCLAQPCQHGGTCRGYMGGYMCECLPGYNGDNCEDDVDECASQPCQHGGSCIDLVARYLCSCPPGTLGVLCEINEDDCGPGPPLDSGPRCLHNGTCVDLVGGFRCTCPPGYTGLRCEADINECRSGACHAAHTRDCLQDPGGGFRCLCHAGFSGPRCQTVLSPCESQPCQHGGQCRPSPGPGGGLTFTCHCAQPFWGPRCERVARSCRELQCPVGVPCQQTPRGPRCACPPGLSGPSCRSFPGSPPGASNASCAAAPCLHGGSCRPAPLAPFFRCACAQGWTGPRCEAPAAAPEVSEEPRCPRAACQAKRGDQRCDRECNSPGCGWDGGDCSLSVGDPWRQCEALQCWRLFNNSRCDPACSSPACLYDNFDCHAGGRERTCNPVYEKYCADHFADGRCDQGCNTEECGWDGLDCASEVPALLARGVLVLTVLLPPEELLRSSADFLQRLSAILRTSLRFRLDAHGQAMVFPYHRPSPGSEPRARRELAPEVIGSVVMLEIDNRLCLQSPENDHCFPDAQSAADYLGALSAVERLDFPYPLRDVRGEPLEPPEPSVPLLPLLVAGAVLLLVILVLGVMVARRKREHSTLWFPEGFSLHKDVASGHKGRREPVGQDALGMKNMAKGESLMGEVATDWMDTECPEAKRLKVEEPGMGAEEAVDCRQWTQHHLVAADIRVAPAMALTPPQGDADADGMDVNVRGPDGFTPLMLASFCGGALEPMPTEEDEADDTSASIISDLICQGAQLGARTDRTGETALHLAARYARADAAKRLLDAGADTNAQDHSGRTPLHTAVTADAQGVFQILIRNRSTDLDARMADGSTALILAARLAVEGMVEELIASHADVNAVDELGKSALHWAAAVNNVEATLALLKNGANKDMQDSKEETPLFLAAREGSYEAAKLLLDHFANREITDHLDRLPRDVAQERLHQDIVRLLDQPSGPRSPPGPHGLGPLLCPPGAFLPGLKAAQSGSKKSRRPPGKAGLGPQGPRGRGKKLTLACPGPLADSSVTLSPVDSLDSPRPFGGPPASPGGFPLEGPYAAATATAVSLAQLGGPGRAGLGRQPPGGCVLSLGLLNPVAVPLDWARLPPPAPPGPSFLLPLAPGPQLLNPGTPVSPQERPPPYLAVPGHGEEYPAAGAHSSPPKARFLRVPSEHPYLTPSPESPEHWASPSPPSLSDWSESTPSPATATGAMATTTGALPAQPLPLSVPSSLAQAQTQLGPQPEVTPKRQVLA
Chain of Torsin-1A-interacting protein 2 (Homo sapiens) (Q8NFQ8 whole entry, looked up): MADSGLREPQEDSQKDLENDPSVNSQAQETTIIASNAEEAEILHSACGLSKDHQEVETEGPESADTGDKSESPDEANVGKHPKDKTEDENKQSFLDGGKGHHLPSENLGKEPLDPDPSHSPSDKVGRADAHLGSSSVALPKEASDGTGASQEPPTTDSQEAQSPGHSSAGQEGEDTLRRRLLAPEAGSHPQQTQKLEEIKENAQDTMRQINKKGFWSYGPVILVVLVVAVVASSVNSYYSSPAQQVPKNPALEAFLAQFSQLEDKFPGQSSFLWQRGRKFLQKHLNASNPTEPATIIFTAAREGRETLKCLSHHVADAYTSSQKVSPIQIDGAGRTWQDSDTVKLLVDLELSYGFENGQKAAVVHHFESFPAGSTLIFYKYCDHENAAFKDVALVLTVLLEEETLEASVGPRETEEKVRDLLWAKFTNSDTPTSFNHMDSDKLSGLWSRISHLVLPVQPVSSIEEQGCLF
Chain of Fibroblast growth factor 10 (Homo sapiens) (O15520 whole entry, looked up): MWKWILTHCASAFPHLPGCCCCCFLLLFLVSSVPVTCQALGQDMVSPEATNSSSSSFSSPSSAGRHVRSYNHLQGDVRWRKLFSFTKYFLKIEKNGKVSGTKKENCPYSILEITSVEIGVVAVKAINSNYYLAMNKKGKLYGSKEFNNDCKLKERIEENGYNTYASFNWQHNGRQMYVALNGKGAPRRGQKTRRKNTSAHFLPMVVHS

| Compound | composite z-score [1] | z-score [2] | z-score [3] | z-score [4] | composite z-score [5] | z-score [6] | composite z-score [7] | composite z-score [8] | composite z-score [9] | composite z-score [10] | composite z-score [11] | composite z-score [12] | composite z-score [13] | z-score [14] | composite z-score [15] | composite z-score [16] | composite z-score [17] | composite z-score [18] | composite z-score [19] | composite z-score [20] |
| --- | --- | --- | --- | --- | --- | --- | --- | --- | --- | --- | --- | --- | --- | --- | --- | --- | --- | --- | --- | --- |
| CO[C@H]1COC(=O)CC=C[C@@H](C)COC(=O)[C@H](CCSC)NC(=O)CC=C[C@@H]1C | 1.55 and 1.54 | 0.833 (inactive) and -0.697 (inactive) | -0.201 (inactive) and -0.712 (inactive) | 0.35 (inactive) and -0.862 (inactive) | -0.649 and -1.15 | 0.32 (inactive) and -0.145 (inactive) | -0.114 and -0.0629 | 1.64 and 2.04 | 0.593 and 0.59 | 0.49 and 0.59 | 0.536 and 0.111 | -0.51 and -0.591 | -1.59 and -2.05 | 0.191 (inactive) and -0.244 (inactive) | 1.12 and 1.16 | 1.29 and 1.3 | 1.28 and 1.69 | 1.57 and 1.49 | 2.29 and 2.22 | 0.626 and -0.119 |
| COC(=O)[C@H](C)NC(=O)CCC1CC(OC(=O)NCCc2ccc(F)cc2)CC2(CCCC(COC(=O)NCCCN3CCCC3=O)O2)O1 (stereo not given in full) | 1.55 | -0.432 (inactive) | 0.899 (inactive) | 0.849 (inactive) | 1.64 | -0.681 (inactive) | -0.168 | 0.727 | 1.03 | -0.0505 | 1.07 | -0.0361 | 0.778 | -0.247 (inactive) | 1.14 | 1.28 | 0.597 | 1.36 | 1.44 | -0.0362 |
| C=C[C@@H](OC)[C@H](O)c1ccc(O)c(F)c1 | -0.846 and -1.51 | 0.144 (inactive) and -3.13 (inactive) | -1.44 (inactive) and -3.23 (inactive) | 0.126 (inactive) and -0.692 (inactive) | -0.329 and -0.941 | 0.401 (inactive) and 1.45 (inactive) | -0.257 and -0.124 | -2.13 and -1.13 | -1.37 and -0.192 | -0.435 and -0.299 | 0.767 and -0.815 | -0.324 and -0.472 | 0.576 and 0.268 | -0.668 (inactive) and -2.09 (inactive) | -1.19 and -1.46 | -1.5 and -1.29 | -1.59 and -0.277 | -2.7 and -1.75 | -1.37 and -0.856 | -2.04 and -0.759 |
| CC(C)=NO[C@@H](C)c1cc(-c2c(C)cc(C)cc2C)no1 | -0.389 | -0.166 (inactive) | -3.55 (inactive) | -0.0423 (inactive) | 0.168 | -0.272 (inactive) | -0.122 | 0.412 | -0.434 | -0.101 | 0.624 | -0.0037 | 0.0373 | -1.47 (inactive) | 0.0369 | -0.166 | -0.0855 | -0.234 | -0.289 | 0.952 |
| COC(=O)[C@@]1(Cc2ccc(OC)cc2)[C@H]2c3cc(C(=O)N(C)C)n(Cc4ccc(O)c(OC)c4)c3C[C@H]2CN1C(=O)c1ccccc1 | -0.406 and 0.571 | 0.403 (inactive) and -0.731 (inactive) | 1.08 (inactive) and 1.73 (inactive) | 0.374 (inactive) and 2.03 (inactive) | 3.65 and 3.34 | 0.151 (inactive) and 0.266 (inactive) | 0.437 and 0.261 | 0.219 and 0.19 | 0.807 and 1.07 | 0.0395 and 0.0354 | 1.17 and 1.27 | 0.714 and 0.773 | 1.08 and 0.94 | -2.55 (inactive) and -2.51 (inactive) | 0.113 and 1.15 | 0.568 and -0.198 | -0.14 and -0.143 | 0.418 and 0.592 | -0.529 and -0.128 | 0.876 and 0.416 |
| C[C@@H]1CC[C@@H](C(=O)O)N[C@H]1c1ccc(-c2ccco2)cc1 | 1.06 | 0.804 (inactive) | -0.383 (inactive) | -0.476 (inactive) | 0.534 | -0.0778 (inactive) | 0.0331 | 1.26 | 0.945 | -0.115 | 1.04 | -0.187 | -0.826 | 0.0295 (inactive) | 0.614 | 0.722 | 0.946 | 1.44 | 0.951 | 0.805 |
| C=CCN(C(=O)C(c1cccs1)N(C(=O)/C=C\C(=O)O)C(C)(C)CO)C(C)(C)C (stereo not given) | -0.381 and 0.182 | -1.81 (inactive) and -2 (inactive) | -1.45 (inactive) and -1.15 (inactive) | -0.429 (inactive) and -0.373 (inactive) | 2.89 and 0.484 | 2.02 (inactive) and 1.22 (inactive) | -0.141 and -0.147 | -1.52 and -1.23 | -0.97 and -0.967 | -0.128 and -0.292 | -0.387 and -0.159 | -0.136 and -0.239 | 0.784 and 0.498 | -1.67 (inactive) and -1.52 (inactive) | -1.22 and -1.16 | -0.489 and -0.532 | -0.928 and -0.661 | -1.54 and -1.07 | -1.53 and -1.58 | -0.792 and -0.643 |
| CCCCN1CC=CC23O[C@@H]4C=CCCOC(=O)C4[C@H]2C(=O)N(C(C)CO)[C@@H]3C1=O (stereo not given in full) | 0.275 and -0.575 | -0.601 (inactive) and 1.38 (inactive) | -0.158 (inactive) and 1.52 (inactive) | -0.164 (inactive) and 0.868 (inactive) | 3.12 and -0.0307 | -0.164 (inactive) and 0.287 (inactive) | -0.179 and -0.0421 | -0.72 and -0.244 | -0.391 and -0.4 | -0.221 and 0.0329 | 0.381 and 0.0105 | -0.286 and -0.221 | 0.473 and -0.194 | 0.856 (inactive) and -0.0825 (inactive) | -0.346 and 0.232 | -0.662 and -0.551 | -0.683 and -0.191 | -0.934 and -0.0066 | -0.135 and 0.176 | 0.958 and 1.07 |
